Screening data from PubChem BioAssay.
TTR transcr act: TTR transcription activation, primary screen; activation, % at 16.7 µM; SH-SY5Y TTR promoter Gaussia luciferase, luminescence; 100% = recombinant luciferase protein wells; AID 1117267; hit rate 1.3% among 92,000;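 active = activation above the mean of all tested compounds plus 3 SD, cut at about 9.5% in these data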;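 note: cells exposed to compounds for one day before reading; 0% = median of all test compound wells on the plate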
HuH7 TTR inh: decreases TTR transcription in HuH7 cells in activator counter-screen | inhibition, % at 16.7 µM | HuH7 TTR promoter-Gaussia luciferase reporter, luminescence | shares compounds with TTR transcr act | AID 1117279 | hit rate 4% among 1,100;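 active = average inhibition above the solvent-only control wells' mean plus 3 SD, cut at about 15% in these data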;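 note: 0% = cells with DMSO only and 100% = cells with inhibitor control FD; inhibitors lower well luminescence so higher value means more inhibition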
TTR act confirm: confirmation of human transthyretin transcription activators; shares compounds with TTR transcr act; SHSY5Y TTR promoter Gaussia luciferase, luminescence; 100% = purified Lucia enzyme wells, no cells; activation, % at 16.7 µM; 1,100 tested, under 10 active; AID 1117280;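 active = mean activation above a set limit taken from the earlier primary screen, cut at about 11% in these data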;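 note: 0% = DMSO-treated cells and 100% = recombinant Lucia luciferase without cells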
Numbers without * were called inactive. This is one part of a sample in which hits are shown more often than they occur.

`Cc1cc(C)nc(NCc2ccc(Cl)cc2)n1` gave TTR transcr act -0.8.
CCCC1CCC2(CC1)CCC2OC(=S)Nc1cccc(Cl)c1 (centres undefined) was read as TTR transcr act 3.7.
Screening CCCCNC(=O)C1(C)CCC(=O)N1CCOC (centres undefined) returned TTR transcr act 12.6*, HuH7 TTR inh -8.1 and TTR act confirm -0.5.
For O=C(Nc1ccccc1Cl)O[C@@H]1CC[C@@]23CCCN2C(=O)CCC[C@H]3C1 the results were TTR transcr act -2.3.
`CCN1C(=O)[C@H]2[C@H]3CN=C(SCC(=O)c4ccccc4)N3[C@@](C)(C(=O)OC)[C@H]2C1=O` gave TTR transcr act 13.5*, HuH7 TTR inh -3.0 and TTR act confirm -0.1.
For O=C(CCS(=O)(=O)c1ccc(Cl)cc1)N1CCN(c2ccc(F)cc2)CC1 the results were TTR transcr act 0.9.
Screening Cc1cccc(-n2c(SCC(=O)N3CCN(c4ccccn4)CC3)nnc2N2CCOCC2)c1 returned TTR transcr act 0.1.
Screening O=C1C2C3C=CC(C3)C2C(=O)N1c1ccc(-c2nc(-c3ccccc3)nc3ccccc23)cc1 (centres undefined) returned TTR transcr act -0.6.
`CC(=O)c1ccccc1C(=O)N1CCCC(CCC(=O)N2CCN(c3ccccn3)CC2)C1` (centres undefined) gave TTR transcr act -1.2.
CCOC(=O)[C@@]12CCC3=C1N(CCC3)C(=O)[C@H](CC(=O)NCc1ccc(OC)c(OC)c1)C2 was read as TTR transcr act -0.7.
Screening CC(C)(C)OC(=O)N[C@@H](COCc1ccccc1)C(=O)N[C@@H](CO)[C@H](O)[C@@H]1C[C@@H]1C(=O)N1CCCC1 returned TTR transcr act 4.0.
Screening O=C(Cc1ccc(Br)cc1)Nc1ccc(Cl)cc1 returned TTR transcr act -0.1.
OCC1OC(n2nnc3ccccc32)C(O)C(O)C1O (centres undefined) was read as TTR transcr act -0.1.
For COc1ccc(C(=O)NC2CCCc3c2cnn3-c2cc(F)cc(F)c2)c(OC)c1OC (centres undefined) the results were TTR transcr act 12.6*, HuH7 TTR inh 29.0* and TTR act confirm -0.8.
Screening Cc1ccccc1CN1CCCCC(NC(=O)Nc2cccc(F)c2)C1=O (centres undefined) returned TTR transcr act -0.2.
For CCC(CC)C(=O)Nc1cc(=O)n(C)c(=O)n1C the results were TTR transcr act -0.8.
CC(C)Oc1cccc(-c2csc(N3CCC(C(N)=O)CC3)n2)c1 was read as TTR transcr act 3.2.
CCOC(=O)c1ccc(NC(=O)CN2C(=O)NC3(CCCCCC3)C2=O)cc1 was read as TTR transcr act -1.3.
For CCOC(=O)Cn1c(=O)sc2ccccc21 the results were TTR transcr act 17.3*, HuH7 TTR inh -3.9 and TTR act confirm 0.1.
`CCN=C1SC(C(=O)Nc2ccc(Cl)c(Cl)c2)CC(=O)N1CC` (centres undefined) gave TTR transcr act 20.4*, HuH7 TTR inh -9.2 and TTR act confirm 1.3.
COC(=O)[C@]12C[C@H](CC(=O)NCc3cccs3)C(=O)N(Cc3ccc(Cl)cc3Cl)C1=C[C@H](C(C)C)O[C@@H]2C1CC1 was read as TTR transcr act 0.4.
For COc1ccc(Cn2cc(COC(=O)NCC(C)C)nn2)cc1 the results were TTR transcr act -1.4.
Screening CCCCCCCCN1C(=O)[C@@H](CC(=O)NCCCOC)C[C@@]2(C(=O)OC)C1=C[C@H](C(C)C)O[C@@H]2C1CC1 returned TTR transcr act -0.6.
For Cc1c(CC(C)C)nc(N)c(C#N)c1-c1ccccc1 the results were TTR transcr act 0.4.
O=C(/C=C/C(=O)NCc1cccs1)NCc1cccs1 was read as TTR transcr act -0.9.
COC(=O)[C@@]12CCCCC=C1N(CCc1ccc(Cl)cc1)C(=O)[C@H]2CC(=O)NCCCCc1ccccc1 was read as TTR transcr act -2.1.
For O=C(Nc1ccc(F)cc1)OCc1cn(Cc2cccc(F)c2F)nn1 the results were TTR transcr act 0.9.
`C[C@H](NC(=O)[C@H]1N2C(=O)c3ccccc3C2SC1(C)C)C(=O)N1CCC[C@H]1CO` (some centres undefined) gave TTR transcr act 1.6.
For COC(=O)[C@H](C)NC(=O)[C@@H]1CCCN1C(=O)CNP(=O)(OCc1ccccc1)OCc1ccccc1 the results were TTR transcr act -1.1.
CSC1=NCCN1C(=O)Cc1ccc(-c2ccccc2)cc1 was read as TTR transcr act -1.2.
CC1(c2nnnn2Cc2ccccc2)CCC(=O)N1CCc1ccccc1F (centres undefined) was read as TTR transcr act 11.2*, HuH7 TTR inh -11.3 and TTR act confirm -0.1.
For O=C(NCCNc1nccc(C(F)(F)F)n1)c1cccc(C(F)(F)F)c1 the results were TTR transcr act -1.6.
`C[C@@H]1CCN(C2CC2)S(=O)(=O)c2ccc(N3CC[C@@H](O)C3)cc2O1` gave TTR transcr act -0.2.
For O=C(CCN1CCOCC1)c1ccccc1 the results were TTR transcr act -2.1.
Screening O=C(NCC(c1ccco1)N1CCCC1)c1ccc(-n2cccn2)cc1 (centres undefined) returned TTR transcr act -0.9.
`O=C(Nc1ccc2c(c1)OCO2)c1cccc(F)c1` gave TTR transcr act 3.6.
For N#Cc1ccc(Cn2ccc3ccc(-c4ccc5ccn(Cc6ccccc6)c5c4)cc32)cc1 the results were TTR transcr act -0.4.
Screening Cn1c(NC(=O)c2ccc(C(C)(C)C)cc2)cc(=O)n(C)c1=O returned TTR transcr act -0.4.
`CCOC(=O)[C@@]12CCC3=C1N(CCC3)C(=O)[C@H](CC(=O)N1CCN(C(=O)C3CC3)CC1)C2` gave TTR transcr act -1.3.
`CCOc1ccc(N2CC(C(=O)OC)CC2=O)cc1` (centres undefined) gave TTR transcr act 2.9.
N/C(CCN1CCOCC1)=N/O was read as TTR transcr act 10.2*, HuH7 TTR inh -16.2 and TTR act confirm -0.1.
`CN(C)CC(=O)c1c(N)n(Cc2ccccc2)c(=O)n(C)c1=O` gave TTR transcr act -0.4.
For O=C(Nc1ccccc1)c1cc(C2CCCN(C(=O)C3CC3)C2)on1 (centres undefined) the results were TTR transcr act 10.0*, HuH7 TTR inh -10.2 and TTR act confirm 0.3.
For CCN=C1SC(C(=O)Nc2cccc(C)c2)CC(=O)N1CC (centres undefined) the results were TTR transcr act 2.9.
Screening COC(=O)[C@]12C[C@H](CC(=O)NCc3ccc(C)o3)C(=O)N(Cc3ccco3)C1=C[C@H](COCc1ccccc1)O[C@@H]2C returned TTR transcr act 0.7.
Screening Cn1nnnc1-c1cc(Br)ccc1NC(=O)c1ccccc1 returned TTR transcr act 10.4*, HuH7 TTR inh -0.1 and TTR act confirm -0.7.
Screening Cc1ccc(S(=O)(=O)n2ccc(-c3cccc(OCc4c(F)cccc4Cl)c3)n2)cc1 returned TTR transcr act -0.1.
For O=C(NCCc1ccccc1)OCc1cn(-c2cccc(Cl)c2)nn1 the results were TTR transcr act 2.5.
`CCCC(=O)NNC(=O)c1ccoc1C` gave TTR transcr act 16.8*, HuH7 TTR inh -8.8 and TTR act confirm -0.6.
